Test results: PubChem BioAssay (NCATS)
A number with no mark means an inactive call. Records with an inconclusive call do not appear. Activity calls are given as the source filed them. Unless noted, calls follow the shape of the dose curve; as a rule, active = well fitted curve in the direction sought with a large enough effect; inconclusive = small, poorly fitted or top-dose-only effect, or another doubt; inactive = no such curve, though single readings can be large; an effect the other way counts as inactive or inconclusive.

Legend:
[1] = KB-3-1 P-gp reporter qHTS against the NCATS DSHEA and TCM libraries (AID 1919975); conditions: KB-3-1 parental cells, CellTiter-Glo luminescence viability, 72 h; series mostly up to 44.5 µM; also: 0% is about no effect
How it was run: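 72 h exposure of KB-3-1 cells (DMEM, 10% FBS) to DSHEA/TCM samples, concentration-response; cell viability measured as CellTiter-Glo luminescence after 30 min at room temperature.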

[2] = target: Cytochrome P450 1A2 (Homo sapiens) (UniProt P05177); assay: qHTS for inhibitors of CYPIA2 against the NCATS DSHEA and TCM libraries (AID 1919976); conditions: recombinant CYP1A2 enzyme activity, luminescence; series mostly up to 63.1 µM; also: potency is read from the fitted curve at half-maximal effect
Sequence of Cytochrome P450 1A2 (Homo sapiens) (P05177 whole entry, looked up): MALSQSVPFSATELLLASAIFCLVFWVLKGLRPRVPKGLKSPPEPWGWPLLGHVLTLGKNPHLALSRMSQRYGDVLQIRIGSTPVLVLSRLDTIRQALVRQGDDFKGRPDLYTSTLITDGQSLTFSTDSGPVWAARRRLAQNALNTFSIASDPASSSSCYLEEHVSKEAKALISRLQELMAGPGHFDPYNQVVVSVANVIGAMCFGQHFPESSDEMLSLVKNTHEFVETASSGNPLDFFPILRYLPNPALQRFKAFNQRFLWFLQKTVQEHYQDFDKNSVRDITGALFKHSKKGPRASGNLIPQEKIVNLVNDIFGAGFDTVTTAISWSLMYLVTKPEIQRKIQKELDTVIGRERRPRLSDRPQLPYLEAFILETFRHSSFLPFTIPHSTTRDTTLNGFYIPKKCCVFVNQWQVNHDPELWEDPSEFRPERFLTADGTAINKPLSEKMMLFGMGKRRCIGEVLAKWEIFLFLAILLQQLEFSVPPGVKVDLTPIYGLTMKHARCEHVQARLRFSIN
Excerpt: Assay Development and Screening Technology Laboratory (ADST)
National Center for Advancing Translational Sciences (NCATS), Rockville, MD
National Institute of Health (NIH), Bethesda, Maryland
Dietary Supplements and Natural Products have minor oversight of their safety and efficacy. We assembled a collection of Dietary Supplements and Natural Products (DSNP) as well as Traditional Chinese Medicinal (TCM) Plant extracts, which were screened against an in vitro panel of assays, including a liver cytochrome p450 enzyme panel, CAR/PXR signaling pathways, and P-gp transporter assays, to assess their activity. This pipeline facilitated the interrogation of Natural Product-Drug Interaction (NaPDI) through prominent metabolizing pathways. In addition, we compared the activity profiles of the DSNP/TCM substances with those of an approved drug collection. Many of the approved drugs have well-annotated mechanisms of action (MOA) while the MOAs for most of the DSNP and TCM samples remain unknown. […] Overall, we highlight four significant bioactivity profiles (measured by p-values) as examples of this prediction. […] To profile potential P-gp activity, a differential cell viability was measured against two cell lines: a parental KB-3-1 human cervical adenocarcinoma cell line and the drug-resistant subline KB-8-5-11 that overexpresses P-gp. […]
9; Read; Luminescence; ViewLux plate reader. […]

[3] = qHTS Counterscreen for compound interference against the NCATS DSHEA and TCM libraries (AID 1919978); conditions: firefly luciferase detection reagent interference, luminescence;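 also: compounds preincubated with 1 µM D-luciferin or buffer before detection reagent; % of control where 0% means no effect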
Excerpt: PI: Anton Simeonov Ph.D. Assay Development and Screening Technology Laboratory (ADST) National Center for Advancing Translational Sciences (NCATS), Rockville, MD National Institute of Health (NIH), Bethesda, Maryland Dietary Supplements and Natural Products have minor oversight of their safety and efficacy. We assembled a collection of Dietary Supplements and Natural Products (DSNP) as well as Traditional Chinese Medicinal (TCM) Plant extracts, which were screened against an in vitro panel of assays, including a liver cytochrome p450 enzyme panel, CAR/PXR signaling pathways, and P-gp transporter assays, to assess their activity. This pipeline facilitated the interrogation of Natural Product-Drug Interaction (NaPDI) through prominent metabolizing pathways. […] Overall, we highlight four significant bioactivity profiles (measured by p-values) as examples of this prediction. […] To profile potential P-gp activity, a differential cell viability was measured against two cell lines: a parental KB-3-1 human cervical adenocarcinoma cell line and the drug-resistant subline KB-8-5-11 that overexpresses P-gp. […]
PROTOCOL TABLE (as described by Inglese J, Shamu CE and Guy RK. 2007) SEQUENCE No. (e.g., 1, 2, 3, etc.); […] […] 7; Read; Luminescence; ViewLux plate reader. […] Plates were then read for luminescence intensity on a ViewLux detector. […]

[4] = Dual reporter qHTS for agonist of Pregnane X Receptor (hPXR) against the NCATS DSHEA and TCM libraries: Fluorescence readout (AID 1920058); conditions: PXR dual reporter cells; series mostly up to 68.2 µM; also: 0% is about no effect
How it was run: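 HepG2 hPXR-Luc, 2000 cells/well, 5 h attach; cpds ~24 h, 37 °C/5% CO2; CellTiter-Fluor 1 h; fluor. Ex/Em 405/540 nm = viability.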

[5] = qHTS Assay for Identification of Small Molecule Agonists for Hypoxia Response Element Signaling Pathway (AID 914; active = well fitted activation curve with a large enough effect in the signal ratio, with a control signal flat, not every such curve was filed as active; the % refers to the signal ratio; also: % of control where 0% means no effect); conditions: ME-180 (cervical carcinoma) HRE-bla reporter, beta-lactamase ratio, CoCl2, 17 h; activation: active compounds read high
How it was run: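 Read-out: CCF4 FRET ratio of 460nm to 530nm emission (excitation 405nm) after 2.5 hours at room temperature, taken from HRE-bla ME-180 cells that had been exposed to compound and EC50 CoCl2 for 17 hours.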

SMILES	outcome [1]	Potency [2]	max response [3] [%]	outcome [4]	activation [5] [%]
C=C(CO)C(=O)O[C@H]1CC(=C)[C@@H]2C[C@H](O)C(=C)[C@@H]2[C@H]2OC(=O)C(=C)[C@@H]21	inactive	2510 nM (active)	-4.75	inactive	
CN(C)[C@@H]1C(=O)C(C(N)=O)=C(O)[C@@]2(O)C(=O)C3=C(O)c4c(O)ccc(Cl)c4[C@@](C)(O)C3C[C@@H]12 (stereo not given in full)					4.51
